# Test results as given in PubChem BioAssay.
# The source made the active and inactive calls.
# What was measured:
# [1] = system: wheat germ agglutinin (Triticum aestivum), Alexa647-labelled; assay: Alexa647-WGA lectin binding to printed small molecules – biochemical, small-molecule microarray, 635/667 nm fluorescence, artefact control for SMM control-protein annotation, profiling panel (AID 1140); conditions: WGA-A647 binding, 635 nm fluorescence, higher = more signal;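 note: score merges 667 nm feature emission with signal to noise over triplicate slides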
# [2] = target: Luciferin 4-monooxygenase (Photinus pyralis) (UniProt P08659); assay: inhibition of purified Photinus pyralis luciferase – biochemical, luminescence, purified enzyme, 2006 set, primary screen (AID 1141); conditions: purified firefly luciferase, SteadyGlo luminescence, 30 min; higher = more signal, called active from +8 up or from −8 down;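 note: cell-free assay with purified firefly luciferase at 100 ng per well in PBS; test concentration not given here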
# [3] = system: Wnt5a (protein binding on small-molecule microarray); assay: small molecules binding Wnt5a protein – biophysical, small-molecule microarray, 635/667 nm fluorescence, primary screen (AID 1142); conditions: 635 nm fluorescence, higher = more signal;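 note: fluorescence read at 667 nm with signal to noise per printed feature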
# [4] = ATP-based viability of Huh7 replicon cells – cell-based, CellTiter-Glo luminescence, basal, 48 h, cytotoxicity control for HCV replication inhibitor project, primary screen (AID 1143); conditions: higher = more signal, called active from +8 up or from −8 down;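 note: Huh7 hepatoma cells carrying a hepatitis C replication reporter with no stimulus; test concentration not given here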
# [5] = basal CRE-LacZ reporter activity in PC12 – cell-based, unstimulated, primary screen (AID 1145); conditions: no forskolin, luminescence, 4.5 h, higher = more signal, called active from +8 up or from −8 down
# [6] = forskolin-driven CRE-LacZ activity in PC12 – cell-based, CRE-LacZ reporter, forskolin-stimulated, primary screen (AID 1146); conditions: luminescence, 4.5 h, higher = more signal, called active from +8 up or from −8 down;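 note: PC12 cells with 6xCRE LacZ reporter stimulated by forskolin 10 µM; beta-galactosidase reporter signal reflecting CREB driven transcription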
# [7] = target: Streptavidin (Streptomyces avidinii) (UniProt P22629); assay: compounds binding control protein streptavidin – biophysical, small-molecule microarray, 635/667 nm fluorescence, artefact control for SMM compound annotation, primary screen (AID 1147); conditions: higher = more signal;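 note: signal reflects streptavidin binding to arrayed compounds as a control protein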
# [8] = probe aInhba binding on compound microarray – biochemical, small-molecule microarray, 635/667 nm fluorescence, primary screen (AID 1148); conditions: higher = more signal;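 note: score merges 667nm spot fluorescence with signal-to-noise for antibody binding to printed compounds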
# Torsin-1A (Homo sapiens) [9] = target: Torsin-1A (Homo sapiens) (UniProt O14656); assay: TOR1A wild-type binding on microarray – cell lysate, small-molecule microarray, lysate, 635/667 nm, primary screen (AID 1149); conditions: COS7 hTOR1A-WT lysate, 635 nm fluorescence, higher = more signal
# Torsin-1A (Homo sapiens) [10] = target: Torsin-1A (Homo sapiens) (UniProt O14656); assay: torsin A mutant lysate binding on microarrays – cell lysate, small-molecule microarray, COS7 lysate, 635/667 nm fluorescence, primary screen (AID 1150); conditions: COS7 hTOR1A mutant lysate, 635 nm fluorescence, higher = more signal;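 note: score pools 667 nm emission and signal to noise measuring lysate protein binding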
# [11] = system: Sonic hedgehog protein (Shh); assay: Sonic hedgehog microarray binding compounds – biochemical, small-molecule microarray, 635/667 nm fluorescence, primary screen (AID 1151); conditions: 635 nm fluorescence, higher = more signal;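 note: Shh protein binding to compounds spotted on small-molecule microarray slides; score combines spot fluorescence intensity with signal-to-noise across triplicate slides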
# [12] = optical density shifts of acrAB sulA E. coli – strain DRC41, OD650, 48 h, E. coli filamentation inducer project, primary screen (AID 1152); conditions: higher = more signal, called active from +8 up or from −8 down;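 note: E. coli MC1000 strain DRC41 lacking acrAB efflux pump and sulA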
# [13] = probe aLefty1 binding on compound microarray – biochemical, small-molecule microarray, 635/667 nm fluorescence, primary screen (AID 1153); conditions: higher = more signal;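 note: score merges spot fluorescence with signal-to-noise ratio from the scanned slide images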
# [14] = plasmodial surface anion channel blockers, osmotic lysis – cell-based, P. falciparum Indochina, OD700, 1 h, primary screen (AID 1154); conditions: P. falciparum Indochina infected RBC osmotic lysis, higher = more signal, called active from +8 up or from −8 down
# [15] = plasmodial surface anion channel blockers, osmotic lysis – cell-based, P. falciparum Indochina, OD700, 2 h, primary screen (AID 1155);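 note: lysis reports solute entry through the parasite surface anion channel PSAC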; conditions: P. falciparum Indochina infected erythrocytes, higher = more signal, called active from +8 up or from −8 down
# [16] = changes in parasitized red cell lysis, either direction – P. falciparum Indochina, OD700, 3 h, PSAC antagonist project, primary screen (AID 1156); conditions: P. falciparum-infected erythrocytes, osmotic lysis, higher = more signal, called active from +8 up or from −8 down
# [17] = plasmodial surface anion channel blockers, osmotic lysis – cell-based, P. falciparum Indochina, OD700, 18 h, primary screen (AID 1157); conditions: P. falciparum Indochina infected erythrocytes, osmotic lysis OD700, 18 h; higher = more signal, called active from +8 up or from −8 down
# [18] = S6 kinase pathway phospho-S6 level changes – cell-based, A549, cytoblot, luminescence, serum-stimulated, primary screen (AID 1158); conditions: 5 h, higher = more signal;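 note: serum-stimulated A549 lung adenocarcinoma cells; signal is phosphorylated S6 detected by cytoblot immunostaining with HRP secondary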
# [19] = target: NADPH oxidase 2 (Homo sapiens) (UniProt P04839); assay: compounds shifting NOX2 Amplex Red fluorescence – cell-based, HEK293-NOX2, PMA-stimulated, NOX inhibitor project, primary screen (AID 1159); conditions: 45 min, higher = more signal, called active from +8 up or from −8 down; note: test concentration not given here
# [20] = target: NADPH oxidase 4 (Homo sapiens) (UniProt Q9NPH5); assay: compounds shifting NOX4 Amplex Red fluorescence – cell-based, HEK293-NOX4, tetracycline-induced, NOX inhibitor project, primary screen (AID 1160); conditions: HEK293-NOX4, Amplex Red H2O2 fluorescence, 45 min; higher = more signal, called active from +8 up or from −8 down
# NADPH oxidase 4 (Homo sapiens), sequence (Q9NPH5 whole entry, looked up): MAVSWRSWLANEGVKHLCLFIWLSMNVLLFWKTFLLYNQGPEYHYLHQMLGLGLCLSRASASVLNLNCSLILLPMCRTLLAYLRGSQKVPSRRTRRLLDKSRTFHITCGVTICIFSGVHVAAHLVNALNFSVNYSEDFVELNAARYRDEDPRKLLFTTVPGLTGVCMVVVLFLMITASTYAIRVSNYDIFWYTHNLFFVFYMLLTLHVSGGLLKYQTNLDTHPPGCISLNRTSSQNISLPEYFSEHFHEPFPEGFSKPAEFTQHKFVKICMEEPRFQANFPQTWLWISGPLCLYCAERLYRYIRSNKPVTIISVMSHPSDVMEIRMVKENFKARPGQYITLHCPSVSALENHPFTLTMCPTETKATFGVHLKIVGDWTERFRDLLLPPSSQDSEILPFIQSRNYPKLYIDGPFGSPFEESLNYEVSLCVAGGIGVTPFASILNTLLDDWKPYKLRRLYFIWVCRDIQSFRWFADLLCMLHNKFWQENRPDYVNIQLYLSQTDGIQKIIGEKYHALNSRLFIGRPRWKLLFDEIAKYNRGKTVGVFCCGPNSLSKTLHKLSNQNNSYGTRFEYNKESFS
# NADPH oxidase 2 (Homo sapiens), sequence (P04839 whole entry, looked up): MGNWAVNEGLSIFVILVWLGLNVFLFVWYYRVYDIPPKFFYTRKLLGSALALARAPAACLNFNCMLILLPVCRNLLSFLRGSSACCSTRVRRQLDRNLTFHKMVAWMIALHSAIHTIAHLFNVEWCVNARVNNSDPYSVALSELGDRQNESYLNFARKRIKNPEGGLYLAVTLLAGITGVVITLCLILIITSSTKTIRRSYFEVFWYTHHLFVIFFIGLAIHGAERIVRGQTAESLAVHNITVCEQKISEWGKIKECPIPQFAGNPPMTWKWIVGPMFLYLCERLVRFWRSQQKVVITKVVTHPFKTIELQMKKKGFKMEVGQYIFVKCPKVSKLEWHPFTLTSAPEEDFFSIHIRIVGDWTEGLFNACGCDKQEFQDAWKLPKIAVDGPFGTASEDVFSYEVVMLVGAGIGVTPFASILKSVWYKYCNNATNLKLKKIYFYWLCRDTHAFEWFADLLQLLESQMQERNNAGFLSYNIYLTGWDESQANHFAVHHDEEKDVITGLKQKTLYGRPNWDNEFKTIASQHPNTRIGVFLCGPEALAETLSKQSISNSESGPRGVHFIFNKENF
# Streptavidin (Streptomyces avidinii), sequence (P22629 whole entry, looked up): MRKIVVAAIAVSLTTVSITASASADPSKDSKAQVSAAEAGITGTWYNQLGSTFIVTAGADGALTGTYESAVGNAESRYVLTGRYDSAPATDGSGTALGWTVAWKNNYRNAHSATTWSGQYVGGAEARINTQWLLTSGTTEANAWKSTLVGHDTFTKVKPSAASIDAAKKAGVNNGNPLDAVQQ
# Torsin-1A (Homo sapiens), sequence (O14656 whole entry, looked up): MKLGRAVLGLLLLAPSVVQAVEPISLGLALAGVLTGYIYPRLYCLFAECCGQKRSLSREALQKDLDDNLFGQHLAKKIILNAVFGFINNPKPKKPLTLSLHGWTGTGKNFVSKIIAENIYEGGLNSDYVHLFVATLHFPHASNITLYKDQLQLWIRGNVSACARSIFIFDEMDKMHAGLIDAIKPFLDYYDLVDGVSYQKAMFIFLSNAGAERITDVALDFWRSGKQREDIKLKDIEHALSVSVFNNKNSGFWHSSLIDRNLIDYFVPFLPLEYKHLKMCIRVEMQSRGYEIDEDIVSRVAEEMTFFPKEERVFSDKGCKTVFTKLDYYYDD
# Luciferin 4-monooxygenase (Photinus pyralis), sequence (P08659 whole entry, looked up): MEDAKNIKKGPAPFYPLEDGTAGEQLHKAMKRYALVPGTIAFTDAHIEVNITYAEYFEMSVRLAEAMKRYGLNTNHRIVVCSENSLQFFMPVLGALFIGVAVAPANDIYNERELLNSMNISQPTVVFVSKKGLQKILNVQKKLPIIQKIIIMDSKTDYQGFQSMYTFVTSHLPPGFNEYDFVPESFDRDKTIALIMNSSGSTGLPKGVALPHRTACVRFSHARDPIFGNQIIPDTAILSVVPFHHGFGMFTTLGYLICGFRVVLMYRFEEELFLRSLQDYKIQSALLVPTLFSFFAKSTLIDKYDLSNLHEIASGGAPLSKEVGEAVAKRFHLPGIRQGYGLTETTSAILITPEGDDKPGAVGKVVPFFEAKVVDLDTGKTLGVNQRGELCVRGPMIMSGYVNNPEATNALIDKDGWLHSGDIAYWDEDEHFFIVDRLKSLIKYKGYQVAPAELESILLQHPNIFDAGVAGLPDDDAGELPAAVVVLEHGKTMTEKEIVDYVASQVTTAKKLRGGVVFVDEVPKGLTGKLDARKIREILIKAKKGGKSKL
SMILES,composite z-score [1],z-score [2],composite z-score [3],z-score [4],z-score [5],z-score [6],composite z-score [7],composite z-score [8],composite z-score (Torsin-1A (Homo sapiens) [9]),composite z-score (Torsin-1A (Homo sapiens) [10]),composite z-score [11],z-score [12],composite z-score [13],z-score [14],z-score [15],z-score [16],z-score [17],z-score [18],z-score [19],z-score [20]
O=C1O[C@H](c2ccccc2)[C@H](c2ccccc2)N2[C@H]1[C@@H](C(=O)Nc1nc3ccccc3s1)[C@]1(C(=O)Nc3ccc(C#CCCO)cc31)[C@H]2c1ccccc1OCCO,1.3,-1.14 (inactive),0.81,-2.88 (inactive),0.182 (inactive),-0.428 (inactive),1.11,0.279,0.795,0.778,0.384,2.34 (inactive),0.634,2.76 (inactive),2.95 (inactive),1.4 (inactive),1.69 (inactive),0.503,0.146 (inactive),0.228 (inactive)
CC(C)[C@@H](C(=O)O)n1cc(-c2ccccn2)nn1,0.957,-0.495 (inactive),-0.267,0.715 (inactive),-0.201 (inactive),0.159 (inactive),0.62,0.202,0.417,0.567,0.673,2.01 (inactive),-0.0559,-0.0828 (inactive),0.0486 (inactive),0.322 (inactive),0.0401 (inactive),0.0264,-0.847 (inactive),0.242 (inactive)
[N-]=[N+]=NCc1ccccc1C[C@]1(C(=O)NCc2ccccc2)N=C(c2ccc(OCCCO)cc2)O[C@H]1c1ccccc1,1.24,-1.19 (inactive),0.46,-4.02 (inactive),1.11 (inactive),-1.14 (inactive),0.532,0.216,-0.265,0.765,-0.948,1.78 (inactive),0.832,10.9 (active),1.53 (inactive),3.76 (inactive),-0.605 (inactive),1.09,-0.425 (inactive),1.24 (inactive)
COCCCNC(=O)[C@@]1(CCS(=O)(=O)c2ccccc2)N=C(c2ccc(OCCCO)cc2)O[C@H]1c1ccccc1CN=[N+]=[N-],1.24,-0.888 (inactive),0.671,-5.36 (inactive),2.57 (inactive),-1.7 (inactive),1.41,0.358,-0.183,0.186,0.744,2.33 (inactive),1.03,23.5 (active),4.65 (inactive),2.25 (inactive),0.425 (inactive),3.83,0.439 (inactive),-0.383 (inactive)
C=C1C=C(Br)C2(OCCCO2)[C@H]2OC12 (stereo not given in full),-0.903,-0.914 (inactive),-0.093,0.15 (inactive),0.199 (inactive),0.676 (inactive),0.61,-0.128,0.639,0.495,0.411,0.659 (inactive),-0.147,-0.14 (inactive),0.146 (inactive),-0.334 (inactive),-0.12 (inactive),-0.281,0.868 (inactive),0.0158 (inactive)
CC(C)[Si](C#C[Si](C(C)C)(C(C)C)C(C)C)(O[C@H](C)c1cn([C@H](C)c2ccccc2)nn1)C(C)C,0.625,-1.4 (inactive),0.0985,-1.48 (inactive),-0.332 (inactive),-1.59 (inactive),0.434,-0.0209,0.144,0.477,1.14,2.49 (inactive),0.241,0.792 (inactive),-0.533 (inactive),-0.926 (inactive),-1.01 (inactive),0.728,0.586 (inactive),0.587 (inactive)
C=C(COC)C(=O)CC[C@H](OC(=O)c1cccnc1)c1cccc(OCCO)c1,-0.363,-2.13 (inactive),1,-0.365 (inactive),6.86 (inactive),0.309 (inactive),-0.347,0.345,2.35,0.0556,2.06,1.05 (inactive),0.75,10.4 (active),1.47 (inactive),0.934 (inactive),0.577 (inactive),-0.597,0.936 (inactive),0.743 (inactive)
O=C1c2ccccc2[C@](Cc2ccccc2I)(C(=O)O)[C@H](c2ccc(CO)cc2)N1Cc1ccccc1Cl,0.507,-1.28 (inactive),0.0716,-1.86 (inactive),-0.0888 (inactive),-0.873 (inactive),0.414,0.112,0.252,1.01,0.0948,1.76 (inactive),0.122,4.07 (inactive),-0.442 (inactive),0.477 (inactive),-1.07 (inactive),1.21,1.35 (inactive),0.57 (inactive)
CC(C)N1CC=CC23O[C@@H]4/C=C\CCCOC(=O)C4[C@H]2C(=O)N(CCCO)[C@@H]3C1=O (stereo not given in full),-0.965,-1.38 (inactive),-0.059,-0.354 (inactive),0.191 (inactive),-0.256 (inactive),-1.1,-0.176,-0.934,0.367,-0.102,1.71 (inactive),0.236,0.245 (inactive),0.0014 (inactive),1.1 (inactive),-0.083 (inactive),-0.108,1.58 (inactive),-1.85 (inactive)
C=CCN1C(=O)[C@]2(O[C@H](CCn3cc([C@H](O)c4ccccc4)nn3)[C@@H]([Si](C)(C)c3ccc(OC)cc3)[C@@H]2C)c2cc(N3CCOC3=O)ccc21,0.514,-0.678 (inactive),-0.185,-5.33 (inactive),2.8 (inactive),-2.35 (inactive),-0.0082,-0.224,0.772,0.76,-0.429,1.46 (inactive),-0.417,4.38 (inactive),-0.527 (inactive),1.03 (inactive),-1.58 (inactive),0.348,-0.122 (inactive),1.61 (inactive)
CC(C)NC(=O)[C@@H]1c2ccccc2C(=O)N(Cc2cc(F)cc(C(F)(F)F)c2)[C@H]1c1ccc(CO)cc1,-1.21,-0.758 (inactive),-0.0581,0.142 (inactive),-0.529 (inactive),-1.08 (inactive),-0.95,-0.329,-0.479,-0.0988,-0.72,1.39 (inactive),-0.113,2.06 (inactive),0.391 (inactive),1.47 (inactive),0.178 (inactive),0.161,0.146 (inactive),1.08 (inactive)
CC(C)CCC[C@@H](C)[C@H]1CC[C@@]2(C)C3=C(CC[C@]12C)[C@@]1(C)CC[C@H](OC(=O)CCl)C(C)(C)C1CC3 (stereo not given in full),0.274,-1.28 (inactive),0.109,-0.186 (inactive),1.3 (inactive),-0.731 (inactive),0.0285,-0.251,0.662,0.358,0.588,3.33 (inactive),-0.194,-0.0025 (inactive),-0.116 (inactive),-0.417 (inactive),0.01 (inactive),0.413,-0.776 (inactive),0.446 (inactive)
O=C1O[C@H](c2ccccc2)[C@H](c2ccccc2)N2[C@H]1[C@@H](C(=O)NC[C@H](O)c1ccccc1)[C@]1(C(=O)Nc3ccc(C#CC4(O)CCCCCC4)cc31)[C@H]2c1ccc(O)cc1,0.588,-1.56 (inactive),0.195,-2.13 (inactive),-0.0607 (inactive),-0.58 (inactive),0.26,0.0377,0.704,1.02,1.27,1.46 (inactive),0.0495,0.519 (inactive),0.447 (inactive),0.001 (inactive),-0.181 (inactive),0.381,1.68 (inactive),0.753 (inactive)
CCOC(=O)C[C@H]1[C@H](OC(=O)Cc2ccc3c(c2)OCO3)[C@@H](NC(=O)c2ccc3ccccc3c2)c2cc(OCCCO)ccc2N1C(=O)c1ccc2ccccc2n1,1.06,-1.25 (inactive),0.0364,-2.81 (inactive),7.41 (inactive),-1.37 (inactive),0.398,0.219,0.0253,0.107,0.555,0.869 (inactive),0.169,11.8 (active),1.44 (inactive),-0.859 (inactive),0.0679 (inactive),1.49,0.0194 (inactive),-0.0398 (inactive)
[N-]=[N+]=NCc1ccccc1C[C@@]1(C(=O)NCc2ccccc2)N=C(c2ccc(OCCCO)cc2)O[C@@H]1c1ccccc1,1,-1.15 (inactive),0.238,-5.27 (inactive),0.596 (inactive),-0.942 (inactive),0.229,-0.025,0.0526,1.48,-0.353,1.75 (inactive),0.277,21 (active),5.58 (inactive),1.81 (inactive),-0.217 (inactive),0.969,1.2 (inactive),0.964 (inactive)
CCCCCCC#C[Si](O[C@H](c1ccccc1)c1cn(Cc2ccccc2)nn1)(C(C)C)C(C)C,-0.349,-1.15 (inactive),-0.0163,-1.53 (inactive),-1.23 (inactive),-1.35 (inactive),0.239,-0.128,0.122,0.345,0.609,3.05 (inactive),-0.101,1.66 (inactive),-0.226 (inactive),-0.0275 (inactive),-0.327 (inactive),0.35,-0.941 (inactive),0.369 (inactive)
